From PubChem
MARV entry inh: blocks Marburg virus binding to or entry into cells. Marburg virus pseudotyped entry inhibition, cell reporter. Potency, µM (top dose mostly 37.8 µM), hits mostly inhibitors. hit rate 1.8% among 300,000; calls by dose curve; tested in HEK293 cells
Shiga toxin inh: Shiga toxin inhibition | hit rate 9.2% among 290,000 | AID 2315 | inhibition, % at 38.7 µM | Vero cells, Shiga toxin protein synthesis inhibition reporter; in the data active means inhibition mostly above about 28%, no sharp cut-off; inactive means mostly below about 43%
Lassa entry inh: inhibitors of Lassa virus binding or cell entry; Lassa virus pseudotype entry inhibition, cell reporter; Potency, µM (highest dose often 37.9 µM), hits mostly inhibitors; hit rate 1.2% among 300,000; calls by dose curve; tested in HEK293 cells; further: nearly all actives have a fitted effect of over 50% in size
AMA1-RON2 inh: disrupts binding of P. falciparum AMA1 to RON2 | AlphaScreen AMA1-biotinylated RON2 peptide binding | Potency, µM (series often up to 58.2 µM), usual class: inhibitors | hit rate 0.2% among 360,000; active means well fitted inhibition curve with a large enough effect; inconclusive means small, poorly fitted or top-dose-only effect; inactive means no such curve, though single readings can be large or run the other way; further: nearly all actives have a fitted effect of over 45% in size
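AMA1 (3D7) with his tag at 25 nM final met compounds first, then biotinylated RON2 peptide at 25 nM; detection used donor plus acceptor beads, 10 µg/mL apiece, read by AlphaScreen after 30 min at room temperature.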
CHX counter: counter-screen hit for Shiga toxin inhibitors, cycloheximide; hit rate 12% among 300,000; cell reporter, cycloheximide protein synthesis inhibition counterscreen; AID 2314; max response, %; in the data active means max response mostly above about 13%, no sharp cut-off; inactive means mostly below about 14%; further: read at 38.3 µM for the half of the compounds with a filed dose
Numbers stand for hits; - = inactive; ? = inconclusive; . = no result shown; ! = a repeat was not active; [ ] = another dose, or the depositor's remark. The entries come from a sample that favours hits as a whole.

SMILES	MARV entry inh	Shiga toxin inh	Lassa entry inh	AMA1-RON2 inh	CHX counter
CC(C)NCC(O)COc1cccc2ccccc12 (stereo not given)	0.79µM!	-	-	-	-
Cc1c(/N=C(\[O-])Nc2ccc(Br)cc2)sn[n+]1C	.	95	.	-	47
COC(=O)c1ccc2nc(C3CCCCC3)c(Cc3cccc(Cl)c3)n2c1	.	.	.	-	.
O=C(NC(=S)N1CCN(c2ccc(O)cc2)CC1)c1cccs1	.	84	.	-	24
CC(=O)Nc1ccc(N2CCCCC2)cc1	-	-	-	-	-
Cc1ccc(F)cc1C(=O)N1CCCC(C)(C(=O)NS(=O)(=O)C2CC2)C1 (stereo not given)	.	.	.	-	.
COc1ccccc1-c1c(NC(=O)c2ccco2)n(C)c2ccccc2c1=O	?	36	-	-	18
Cc1nc2ccc(NC(=O)N3CCN(c4ccccn4)CC3)cc2s1	-	-	-	-	-
Cc1ccc(NC(=O)c2ccc(-n3cccn3)c([N+](=O)[O-])c2)cc1	-	-	-	-	21
CN1CCc2c(sc3nc(SCC(=O)NCc4ccco4)n(-c4ccccc4)c(=O)c23)C1	.	47.6	.	-	38.6
CC(=O)c1sc2nc(C)c3c(c2c1N)CCCC3	-	-	-	-	21
Cn1c(=NC(=O)c2ccccc2[N+](=O)[O-])sc2cc(S(C)(=O)=O)ccc21	?	50.5	-	-	64.2
CC1(C)CC2CC(C)(CN2/C=N/c2sc3c(c2C#N)CC(C)(C)NC3(C)C)C1 (stereo not given)	?	-	?	?	-
O=C(N/N=C/c1ccc(O)cc1)c1ccncc1	-	-	-	-	9.8
CCOC(=O)N1CCN(C(=O)Nc2ccc3nc(C)sc3c2)CC1	-	-	-	-	17
O=C(Nc1cccc2c1CCCC2)c1cc(C2CCCCN2C(=O)CCCc2ccccc2)on1 (stereo not given)	.	.	.	-	.
Cc1ccc(CNC(=O)CCC2CCCN(Cc3cccc4ncccc34)C2)o1 (stereo not given)	-	-	?	-	11
O=C(NC1CCCCC1)c1cc(-c2ccccc2O)on1	-	109	?	-	27
Cn1c(N)c(-c2nc3cccnc3n2C)sc1=S	.	-	.	-	-
O=c1[nH]c2ccsc2c(=O)n1CCO	.	-	.	-	-
CCOc1cc(CNc2ccc(O)cc2)ccc1OCc1ccc(Cl)cc1Cl	-	51	?	-	26
O=C(O)Cc1ccc(NC(=O)c2cccc(NC(=O)c3ccco3)c2)cc1	-	-	-	-	-
CCc1ccc(C(=O)/C=C/NCc2ccc(F)cc2)cc1	?	-	-	-	19
CCN(CC)S(=O)(=O)c1cc(-c2nnc(-c3ccc(Br)cc3)o2)ccc1Cl	?	-	?	-	-
Cc1cccc(NC(=O)c2ccoc2C)n1	-	84	-	-	29
SMILES	MARV entry inh	Shiga toxin inh	Lassa entry inh	AMA1-RON2 inh	CHX counter
O=C(O)CC/C(=N\Nc1ccc(Cl)cc1)c1cccs1	-	-	-	-	-
Cc1ccc(NC(=O)c2sccc2-n2cccc2)c(Cl)c1	.	-	.	-	31.5
CSc1ccc(-c2nnn(Cc3ccc(C)cc3)n2)cc1	?	-	-	-	21.0
COc1ccc(S(=O)(=O)NCCc2cn3ccsc3n2)cc1	.	.	-	.	.
COc1ccc(Cc2nc3ccc(C(=O)NCC4COCCO4)cc3o2)cc1OC (stereo not given)	.	-	.	-	34
C=CCn1c(C)cc(C(=O)Cn2ncc(Cl)c(Cl)c2=O)c1C	?	73	?	-	42
N#Cc1ccc2c(c1)nnn2-c1ccccc1	-	.	-	-	.
c1ccc2sc(N3CCOCC3)nc2c1	-	-	-	-	44.2
O=C1CCC(OCc2ccccc2)CCN1CC[C@@H](Sc1ccccc1)c1ccccc1 (stereo not given in full)	.	.	.	-	.
CS(=O)(=O)N(CC(=O)Nc1ccccc1C(=O)NCc1ccccc1)c1ccc2c(c1)OCCO2	-	-	-	-	-
Cc1ccc(-c2cc(C(=O)NC3CCCCC3)no2)cc1	?	-	-	-	20
CC1CCC(NC(=O)C2CCN(c3c4c(nc5ncnn35)CCC4)CC2)CC1 (stereo not given)	-	48.8	-	-	19.9
CC(=O)Nc1cccc(-c2csc(Nc3ccc(C)cn3)n2)c1	?	97.6	1.78µM	-	69.0
COc1ccc2c(c1)nc(SCC(=O)C(C)(C)C)n2C	-	-	-	-	-
COc1ccccc1C/C(N)=N/OC(=O)c1cccc([N+](=O)[O-])c1C	?	-	?	-	15
Cc1ccc(COc2ccc3c(c2)OCO3)cc1	-	97	?	?	31
Cc1nn(-c2ccccc2)c2sc(C(=O)Nc3cccc(Cl)c3)cc12	-	.	-	.	.
Cc1cc(C)c2c(N)c(C(=O)Nc3cccc(C)c3C)sc2n1	?	-	-	-	12
CCOC(=O)c1ccc(NC(=O)CSc2nc(=O)n(CCN3CCOCC3)c3c2CCC3)cc1	-	.	-	-	.
COc1cc(OC)c(NC(=O)C2CCN(S(=O)(=O)c3ccc4c(c3)oc(=O)n4C)CC2)cc1Cl	-	.	-	.	.
CCOC(=O)c1c(-c2ccc(C)s2)csc1NC(=O)c1ccco1	-	-	.	.	-
Oc1ccc(Cl)cc1C1=NNC(c2cccs2)C1 (stereo not given)	.	141	.	-	43
Cc1cccc(NC(=O)c2cccc(NC(=O)c3ccco3)c2)c1	-	.	-	-	.
O=S1(=O)c2ccc(Br)cc2-n2nncc2CN1Cc1ccc(C(F)(F)F)cc1	.	.	-	.	.
CCn1c(=N)n(CC(=O)c2ccc(Cl)c(Cl)c2)c2ccccc21	?	74	?	-	40
SMILES	MARV entry inh	Shiga toxin inh	Lassa entry inh	AMA1-RON2 inh	CHX counter
COc1ccc(CNC(=O)CSc2ncc3c(n2)-c2ccc(Cl)cc2N(Cc2ccc(F)cc2)S3(=O)=O)cc1OC	.	.	-	.	.
COC(=O)c1ccc(C(=O)N(Cc2ccccc2)c2ccccc2)cc1	-	-	?	-	-
COc1ccccc1CNC(=O)CSc1ccsc1[N+](=O)[O-]	.	85.3	.	-	43.2
Cc1ccc(OCC(=O)Nc2c(C(=O)c3ccc(Cl)cc3)oc3ccccc23)cc1C	-	.	-	.	.
Cc1cc(C(=O)Nc2ccccc2)oc(=O)c1	-	44.8	?	-	48.2
CCOc1ccccc1N(C)C(=O)Cn1ncc2c([nH]c3ccccc32)c1=O	6.31µM	-	-	-	-
Cc1ccccc1NC(=O)c1ccc(-c2ccc(Cl)cc2Cl)o1	-	-	-	-	20.6
Cc1ccc(-n2c(=O)c3sc4ccccc4c3n(C)c2=O)cc1F	?	.	-	.	.
CN(C)Cc1ccc(CNC(=O)COc2ccc3ccccc3c2)cc1	?	-	-	-	-
COc1cccc(N/N=C/c2cccc(Br)c2O)c1	11.2µM	88.3	-	-	29.6
CCOC(=O)Cn1c(-c2ccc(Cl)nc2)nc2ccccc21	-	-	-	-	-
O=C(/C=C/c1cccs1)N1CCN(c2ccccc2F)CC1	-	63	-	-	15
O=C(CNC(=O)c1cccc(-n2cccc2)c1)Nc1ccccc1Br	.	.	.	-	.
Cc1oc2cc(O)ccc2c(=O)c1-c1cnn(-c2ccccc2)c1	?	-	-	-	-
N#Cc1cccn1-c1nccc(-c2cccs2)n1	-	77	-	-	29
COc1ccc(Cl)cc1NC(=O)CN(C)C1CCCCC1	?	-	-	-	-
O=C(OCC(=O)N1CCc2ccccc21)c1ccccc1[N+](=O)[O-]	-	.	?	-[11.6 µM]	.
